# In PubChem BioAssay (EPA / NIEHS):
# Inconclusive results are not listed. Active and inactive are the calls of the source. The calls were made as follows: active = hit-call score of the fitted dose curve at least 0.9, where 1 is the maximum; inconclusive = response in the unintended direction; inactive = score below 0.9.
# Assay: Tanguay_ZF_120hpf_SOMI_legacy: (Legacy) Oregon State University Tanguay Lab 120 Hour Post-fertilization zebrafish Assay for Somite Malformation (AID 2283647)
# How it was run: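 5D WT zebrafish; chorion removed 4 hpf; 1 embryo/well from 6 hpf; static exposure to 120 hpf, 28C, 0.64% DMSO final. Endpoint: somite malformation, binary, brightfield. Mortality excluded.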
Compound,outcome,AC50
Cc1cc(-c2ccc(N)c(C)c2)ccc1N,inactive,–
ClC(Cl)=C(c1ccc(Cl)cc1)c1ccc(Cl)cc1,inactive,–
NS(=O)(=O)C(F)(F)C(F)(F)C(F)(F)C(F)(F)C(F)(F)C(F)(F)C(F)(F)C(F)(F)F,inactive,–
CC(c1ccc(O)cc1)(c1ccc(O)cc1)c1ccc(O)cc1,inactive,–
CN(C)CCO,inactive,–
CCC(C)(c1ccc(O)cc1)c1ccc(O)cc1,–,46.4 µM (active)
ClC1=C(Cl)[C@]2(Cl)[C@@H]3[C@@H](Cl)[C@H]4O[C@H]4[C@@H]3C1(Cl)C2(Cl)Cl,inactive,–
C=CC(=O)NCNC(=O)C=C,inactive,–
Cc1ccc(O)c(C)c1,inactive,–
CC(C)(O)C(=O)Nc1ccc([N+](=O)[O-])c(C(F)(F)F)c1,inactive,–
C[C@]12CCC(=O)C=C1CC[C@@H]1[C@@H]2CC[C@]2(C)C(=O)CC[C@@H]12,inactive,–
CC(C)C(=O)OCC(C)(C)C(OC(=O)C(C)C)C(C)C (stereo not given),inactive,–
O=NN(c1ccccc1)c1ccccc1,inactive,–
O=C(N[C@H]1CN2CCC1CC2)c1cc2ccoc2cn1,inactive,–
CO/C=C(/C(=O)OC)c1ccccc1COc1cccc(C(F)(F)F)n1,–,18.1 µM (active)
CCC(C)c1cc([N+](=O)[O-])cc([N+](=O)[O-])c1O (stereo not given),inactive,–
COS(=O)(=O)OC,inactive,–
Nc1ccc(-c2ccc(N)cc2)cc1,inactive,–
Cc1cccc([N+](=O)[O-])c1,inactive,–
O=C(O)C(F)(F)C(F)(F)C(F)(F)C(F)(F)C(F)(F)C(F)(F)C(F)(F)C(F)(F)F,inactive,–
CC(C)(c1ccccc1)c1ccc(O)cc1,inactive,–
ClC1=C(Cl)[C@]2(Cl)[C@@H]3[C@H]4C[C@H]([C@@H]5O[C@H]45)[C@@H]3[C@@]1(Cl)C2(Cl)Cl,–,65.6 µM (active)
Clc1ccc(Cl)cc1,inactive,–
Oc1c(Cl)c(Cl)c(Cl)c(Cl)c1Cl,inactive,–
C[C@]12CCC(=O)C=C1CC[C@@H]1[C@@H]2CC[C@@]2(C)[C@H]1CC[C@]2(C)O,inactive,–
O=C(NC(=O)c1c(F)cccc1F)Nc1cc(Cl)c(OC(F)(F)C(F)F)c(Cl)c1,inactive,–

# Assay: Tanguay_ZF_120hpf_PFIN_legacy: (Legacy) Oregon State University Tanguay Lab 120 Hour Post-fertilization zebrafish Assay for Pectoral Fin Malformation (AID 2283648);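 also: each larva judged yes or no for fin defect by brightfield with dead larvae skipped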
# How it was run: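 Binary pectoral fin malformation call at 120 hpf by brightfield microscopy; 5D wild-type zebrafish, chorion removed at 4 hpf, one embryo per well from 6 hpf, static exposure at 28C; DMSO (0.64% final) as baseline.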
row,Compound,outcome
1,ClC(Cl)=C(c1ccc(Cl)cc1)c1ccc(Cl)cc1,inactive
2,CC(c1ccc(O)cc1)(c1ccc(O)cc1)c1ccc(O)cc1,inactive
3,CN(C)CCO,inactive
4,O=C(NC(=O)c1c(F)cccc1F)Nc1cc(Cl)c(OC(F)(F)C(F)F)c(Cl)c1,inactive
